DT40 TDP1 no CPT – qHTS for Inhibitors of human tyrosyl-DNA phosphodiesterase 1 (TDP1): qHTS in cells in absence of CPT | DT40 Tdp1-/- hTDP1 cells, no CPT, ATP luminescence, 48 h | Potency, µM (highest dose often 46.2 µM), for the others: at the top dose activity change, negative = growth inhibition, actives largely listed as inhibitors | 15% of 420,000 active; further: potency means the concentration at half of the fitted maximal effect; nearly all actives have a fitted effect of over 55% in size
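Chicken DT40 Tdp1-/- cells complemented with human TDP1, screened without camptothecin (DMSO vehicle only), 400 cells/well. Compounds pin-transferred, cells incubated at 37 °C for at least 48 hr. Growth read as ATP-dependent luminescence (CellTiter-Glo, 30 min at RT).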
HT1080 IDH1KD tx – qHTS for induction of synthetic lethality in tumor cells producing 2HG: qHTS for the HT-1080-IDH1KD cell line; Potency, µM (top dose mostly 46.1 µM), without a hit: at the top dose activity, negative = toxicity, hits mostly cytotoxic; AID 686971, 2013; HT-1080 IDH1 knockdown viability, ATP luminescence, 48 h; 2% of 360,000 active;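 further: potency means the concentration at half of the fitted maximal effect; 0% = DMSO wells and -100% = cell-free medium wells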
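IDH1KD HT-1080 cells, 750/well, RPMI + 5% FBS; compound pinned after 2 h settling; 48 h, 37 °C; CellTiter-Glo luminescence; % activity normalised to DMSO and no-cell wells; curves fitted, classed by r2 and efficacy.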
TDP1 cell CPT – qHTS for Inhibitors of human tyrosyl-DNA phosphodiesterase 1 (TDP1): qHTS in cells in presence of CPT; Potency, µM (doses to about 46.2 µM), for the others: top-dose activity change, negative = growth inhibition, most hits filed as inhibitors; chicken DT40 Tdp1-/-;hTDP1 cells + 20 nM CPT, ATP luminescence, 48 h; AID 686979, 2013; 12% of 420,000 active; further: potency means the concentration at half of the fitted maximal effect; nearly all actives have a fitted effect of over 55% in size
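Chicken DT40 Tdp1-/- cells stably complemented with human TDP1 were seeded at 400 cells/well in medium containing 20 nM camptothecin, exposed to pin-transferred compounds, and grown at 37 °C for at least 48 hr. Viability was read as ATP luminescence.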
12-LOX inh – Primary qHTS assay for inhibitors of human arachidonate 12S-lipoxygenase (ALOX12): Round 2; Polyunsaturated fatty acid lipoxygenase ALOX12 (Homo sapiens), P18054; purified 12hLO, xylenol orange hydroperoxide absorbance; Potency, µM (doses to about 108 µM), for inactives: at the top dose activity change, negative = inhibition, actives largely listed as inhibitors; 1.1% of 580,000 active; further: potency means the concentration at half of the fitted maximal effect
Target sequence (P18054 whole entry, looked up): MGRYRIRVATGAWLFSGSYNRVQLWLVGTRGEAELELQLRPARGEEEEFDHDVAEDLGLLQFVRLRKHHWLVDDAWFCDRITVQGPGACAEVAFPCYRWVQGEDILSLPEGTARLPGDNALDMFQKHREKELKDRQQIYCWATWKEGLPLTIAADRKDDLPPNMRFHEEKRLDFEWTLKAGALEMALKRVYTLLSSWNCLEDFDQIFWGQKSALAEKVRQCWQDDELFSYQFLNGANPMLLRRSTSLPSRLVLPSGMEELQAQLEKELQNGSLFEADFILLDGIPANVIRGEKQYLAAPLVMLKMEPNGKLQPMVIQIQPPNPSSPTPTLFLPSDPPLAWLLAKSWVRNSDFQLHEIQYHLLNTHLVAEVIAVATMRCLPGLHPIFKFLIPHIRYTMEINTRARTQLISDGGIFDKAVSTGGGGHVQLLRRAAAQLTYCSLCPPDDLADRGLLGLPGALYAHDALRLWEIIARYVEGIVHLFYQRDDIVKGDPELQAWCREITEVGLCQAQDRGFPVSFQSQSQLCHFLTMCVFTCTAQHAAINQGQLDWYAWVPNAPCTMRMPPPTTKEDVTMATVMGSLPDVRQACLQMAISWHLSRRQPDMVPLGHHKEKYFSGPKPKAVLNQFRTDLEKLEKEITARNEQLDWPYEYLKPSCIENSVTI
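Purified human 12hLO at 150 nM in 25 mM Hepes, 0.01% Triton X-100, pH 7.0, preincubated 15 min at room temperature with compound. Reaction started with 40 uM arachidonic acid, 30 min at room temperature. Hydroperoxide measured by Fe-xylenol orange, 573/405 nm absorbance ratio.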
IL-1B inflam inh – qHTS for Inhibitors of Inflammasome Signaling: IL-1-beta AlphaLISA Primary Screen; activity change, % at 57.5 µM; AID 743279, 2014; THP-1 LPS/ATP IL-1B secretion, AlphaLISA, 16 h; active compounds read low; 4.7% of 360,000 active; in the data active means activity change below about -50%; inconclusive means mostly about -30% to -49%
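THP-1 cells pretreated 1 hr with compounds (up to 57.5 uM final), then stimulated with LPS (250 ng/mL final) plus ATP (1.25 mM final); secreted IL-1B measured by AlphaLISA after 16 hr, decreased signal indicating inhibition.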
HT1080NT lethal – qHTS for induction of synthetic lethality in tumor cells producing 2HG: qHTS for the HT-1080-NT fibrosarcoma cell line | HT-1080-NT fibrosarcoma viability, CellTiter-Glo ATP luminescence, 48 h | Potency, µM (titrated, usually from 46.1 µM), without a hit: at the highest dose activity, negative = less viability, actives largely listed as cytotoxic | 1.6% of 360,000 active | AID 686970, 2013;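 further: NT is the 2HG producing partner of a matched IDH1 knockdown line; potency means the concentration at half of the fitted maximal effect; 0% = DMSO-treated cells and -100% = media-only wells without cells; nearly all actives have a fitted effect of over 55% in size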
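A 48-hour cytotoxicity screen used HT-1080-NT cells plated 2 hours before compound delivery. ATP-based CellTiter-Glo luminescence measured viability, normalized to DMSO and no-cell controls.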
* hit, by the source's call; ? = inconclusive; . = no result shown; [ ] = another dose, or the depositor's remark. This is one part of a sample in which hits are shown more often than they occur. Unless noted, the call rests on the fitted dose curve; in most records, active means well fitted curve in the direction sought with a large enough effect; inconclusive means small, poorly fitted or top-dose-only effect, or another doubt; inactive means no such curve, though single readings can be large; an effect the other way counts as inactive or inconclusive. Unless noted, on the % scale 0 is the no-effect control and ±100 the full control effect.

SMILES	DT40 TDP1 no CPT	HT1080 IDH1KD tx	TDP1 cell CPT	12-LOX inh	IL-1B inflam inh	HT1080NT lethal
CCOc1ccc(NC(=O)c2c(NC(=O)c3ccncc3)sc3c2CCC(C(C)(C)C)C3)cc1 (stereo not drawn)	21µM*	.	?	-6%	.	.
OCCN(CCO)c1nc2sc3c(c2c2nc(-c4ccccc4)nn12)CCCC3	.	.	.	-21%	.	.
CCn1ccc(C(=O)N2C[C@@H](Oc3ccccc3)C[C@@H]2C(=O)NCCOC)n1	.	.	.	-7%	.	.
OC1CC2CCC(C1)N2CCCN1c2ccccc2Sc2ccc(Cl)cc21 (stereo not drawn)	15µM*	4.6µM*	23µM*	?	-81*	?
O=C1CC(c2ccccc2)N(C(=O)CNC(=O)c2n[nH]c3ccccc23)CCCCCCN1 (stereo not drawn)	.	.	.	11%	.	.
COc1cccc(NC(=O)c2cc3c(=O)n(C)c4ccccc4c3n2C)c1	-13%	.	?	-20%	.	.
CNC(=O)c1cn2c(n1)CN(C(=O)OC)CC2	.	.	.	-1%[12.5 µM]	.	.
C=CCNc1ncnc2c1ncn2[C@H]1CN(Cc2ccc(-c3ccccc3)cc2)C[C@@H](CO)O1	23µM*	?	16µM*	-10%	-12	?
CCC1(c2ccc(Cl)cc2)NC(=S)N(c2ccccc2)N1 (stereo not drawn)	?	-10%	?	16µM*	37	-19%
O=C1/C(=C\c2ccccc2)CCc2ccccc21	.	.	.	2%	.	.
COc1cccc(-c2nc(CS(=O)(=O)CC(=O)N3CCN(c4ccccc4)CC3)c(C)o2)c1	23µM*	.	?	-20%	.	.
Cc1oc2ccc(O)c(CN3CCN(C)CC3)c2c1C(=O)Nc1cccc(Cl)c1C	18µM*	.	8.2µM*	?	.	.
COc1ccc(NC(=O)Cn2nc(Cc3ccncc3)c3ccccc3c2=O)c(OC)c1	.	.	.	35%	.	.
CC(=O)Nc1sc(C)c(C)c1C(=O)Nc1ccc(C)cc1	-19%	15%	-1%	21%	38	7%
COC(=O)C1=C2SC(C)C(=O)N2C(N)=C(C#N)C1c1ccc(OC)c(OC)c1 (stereo not drawn)	-3%	5%	-6%	?	6	11%
O=C(COc1ccccc1F)N1CCCc2ccccc21	-1%	26%	-5%	-12%	18	10%
Cc1cc(S(=O)(=O)Nc2cc3c(cc2NCc2ccccc2)n(C)c(=O)n3C)ccc1F	12µM*	.	7.3µM*	-76%	.	.
COc1ccccc1NC(=O)c1ccc2c(=O)n(-c3ccccc3F)cnc2c1	.	.	.	12%	.	.
CCN(CC)C(=O)CSc1nnc2ccc3ccccc3n12	-2%	.	7%	-1%	.	.
O=C(NCc1ccco1)c1ccc(CS(=O)c2ccccc2Cl)o1 (stereo not drawn)	-19%	8%	1%	11%	-13	9%
Cc1nc(C)c(-c2csc(Nc3ccc(F)cc3)n2)s1	?	?	?	?	-23	?
O=C(Nc1ccccc1)N1C[C@@H]2C[C@H](C1)c1ccc(-c3cccc(C(F)(F)F)c3)c(=O)n1C2	.	.	.	-58%	.	.
Cc1nc2ccccn2c1C(=O)N=Nc1c(O)n(CCC(C)C)c2ccccc12	7.3µM*	-2%	7.3µM*	-5%	16	-2%
COc1ccc(CN2C[C@H]3CN(C(=O)C4CCOCC4)CCN3C2=O)cc1	.	.	.	11%[176 µM]	.	.
CCCCC(=O)NC(c1cccc([N+](=O)[O-])c1)c1ccc2cccnc2c1O (stereo not drawn)	2.9µM*	?	3.7µM*	?	91	?
SMILES	DT40 TDP1 no CPT	HT1080 IDH1KD tx	TDP1 cell CPT	12-LOX inh	IL-1B inflam inh	HT1080NT lethal
CN1C(=O)C2(CCN(C(=O)CC3CCCC3)CC2)c2ccccc21	.	.	.	27%	.	.
COCCCn1c(SCc2ccccc2)nc2cc(OC)c(OC)cc2c1=N	?	-29%	23µM*	-7%	-10	-29%
CCN(CC(=O)Nc1c(F)cccc1F)C(=O)c1cc(C)oc1C	3%	8%	-5%	-19%	-2	4%
COc1ccc(C2CC(=O)c3cnc(NC(=O)c4ccccc4OC)nc3C2)c(OC)c1 (stereo not drawn)	15µM*	-12%	16µM*	3%	8	-18%
COc1ccc(/C=C2/C(=O)c3ccccc3OC2c2ccccc2)cc1 (stereo not drawn)	.	.	.	-5%	.	.
COc1ccc(OC)c(C2=Nn3c(nnc3-c3ccncc3)SC2)c1	?	-6%	?	5%	-13	?
c1ccc2c(-c3ccc4nncn4c3)cncc2c1	?	30%	?	1%	14	1%
O=C(Cc1nc2ccccc2[nH]1)c1ccc(Cl)cc1	?	-7%	?	?	-99*	-19%
O=C(Nc1ccc(Cl)cc1)N1CCC(c2nnc3n2C(C(=O)N2CCOCC2)CC3)CC1 (stereo not drawn)	.	.	.	5%[6.33 µM]	.	.
CCn1c(=O)n(CC)c2cc(N3CCCC3)c(NC(=O)c3cc(Br)ccc3OC)cc21	?	6%	?	-15%	-14	-3%
CC(C)CC1C(=O)N(Cc2cn(CC3CCCCC3)nn2)CCS(=O)(=O)N1Cc1ccc(-c2ccc(Cl)c(Cl)c2)cc1 (stereo not drawn)	16µM*	-29%	?	-6%	-11	?
COc1ccc(C2=C(Nc3ccc(F)cc3)c3ccccc3C2=O)cc1	?	-20%	?	12%	-20	-13%
CCOC(=O)c1cc2c(=O)n3ccccc3nc2n(CC(C)C)c1=NC(=O)C(C)Oc1ccccc1 (stereo not drawn)	?	.	?	-24%	.	.
C=CCn1c(SCC(=O)N2CCc3ccccc3C2)nc2sc(C)cc2c1=O	26µM*	-28%	?	1%	?	-23%
